# In the library only some 5.2% were active in any assay of this set; here they are far more common.
# ALR H2O2 inh – inhibitors of human ALR sulfhydryl oxidase, primary screen, biochemical, H2O2 detection, HRP-luminol luminescence, single point; FAD-linked sulfhydryl oxidase ALR (Homo sapiens), P55789; purified ALR, DTT oxidation; inhibition, % (no concentration beside the values); 290,000 tested, 3.8% active; AID 485317, 2010;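 active = mean replicate inhibition above about 79%, with every replicate also reaching it, limit read from the data; inconclusive = only one of the two criteria met; inactive = mean below limit and not every replicate reaching it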
# Yeast superoxide – reduction of superoxide in aged yeast, primary screen, HTS | 330,000 tested, 0.18% active | S. cerevisiae aged cells, superoxide DHE fluorescence; stronger effect = lower value | superoxide response (% of plate mean), % at 10 µM;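 active = superoxide response under a set limit, about three screen SD below normal, cut at about 65% in these data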;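 note: yeast aged for seven days with compound at 30 °C before DHE staining; 100% = average MFI of all compound-treated wells on the plate with controls excluded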
# NRP1-CendR mod – modulators of CendR peptide binding to NRP-1, primary screen, biochemical, fluorescence polarization, uHTS. inhibition, % at 25 µM. 360,000 tested, 0.85% active. FAM-RPARPAR peptide binding to NRP-1;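 active = inhibition or corrected inhibition above about 18%, plus a signal ratio from 0.5 to 1.5, limit read from the data, passing the limit was not always enough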
# APOBEC3A inh – APOBEC3A ssDNA deaminase inhibitors, primary screen, selectivity assay for APOBEC3G inhibitor project, biochemical, FAM/TAMRA oligo cleavage fluorescence | DNA dC->dU-editing enzyme APOBEC-3A (Homo sapiens), P31941 | recombinant A3A, FAM/TAMRA ssDNA deamination fluorescence | inhibition, % at 20 µM | 330,000 tested, 0.41% active | AID 493011, 2011;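 active = at least 40% inhibition at 20 µM here, with at most 30% in a related deaminase screen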;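 note: plate controls were A3A with DMSO for no effect and wells lacking A3A enzyme for full effect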
# Target sequence (P31941 whole entry, looked up): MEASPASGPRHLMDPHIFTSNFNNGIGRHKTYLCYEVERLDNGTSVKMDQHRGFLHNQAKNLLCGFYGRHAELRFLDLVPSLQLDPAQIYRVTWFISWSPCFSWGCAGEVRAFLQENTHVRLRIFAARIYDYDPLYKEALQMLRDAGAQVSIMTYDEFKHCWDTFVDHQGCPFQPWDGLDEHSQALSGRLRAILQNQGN
# PfM18AAP inh – PfM18AAP inhibitors, malaria aminopeptidase, primary screen, biochemical, QFRET, recombinant enzyme. M18 aspartyl aminopeptidase (Plasmodium falciparum 3D7). H-Glu-NHMec fluorogenic cleavage. inhibition, % at 7.35 µM. 290,000 tested, 1.2% active. AID 1822, 2009;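 active = inhibition above the campaign mean inhibition over all tested compounds plus 3 SD, cut at about 28% in these data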;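 note: 0% = plate median of test compound wells and 100% = 2 mM ZnCl2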
# A3G deaminase – APOBEC3G DNA deaminase inhibitors, primary screen, biochemical, fluorescence, single-stranded DNA substrate, uHTS. DNA dC->dU-editing enzyme APOBEC-3G (Homo sapiens), Q9HC16. recombinant A3G, ssDNA deamination FAM/TAMRA fluorescence. inhibition, % at 20 µM. 330,000 tested, 0.28% active. AID 493012, 2011;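 active = inhibition of at least 40% at 20 µM, with no more than 30% in the related APOBEC3A deaminase screen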;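 note: plate controls were DMSO wells with A3G for no effect and wells lacking A3G enzyme for full effect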
# Target sequence (Q9HC16 whole entry, looked up): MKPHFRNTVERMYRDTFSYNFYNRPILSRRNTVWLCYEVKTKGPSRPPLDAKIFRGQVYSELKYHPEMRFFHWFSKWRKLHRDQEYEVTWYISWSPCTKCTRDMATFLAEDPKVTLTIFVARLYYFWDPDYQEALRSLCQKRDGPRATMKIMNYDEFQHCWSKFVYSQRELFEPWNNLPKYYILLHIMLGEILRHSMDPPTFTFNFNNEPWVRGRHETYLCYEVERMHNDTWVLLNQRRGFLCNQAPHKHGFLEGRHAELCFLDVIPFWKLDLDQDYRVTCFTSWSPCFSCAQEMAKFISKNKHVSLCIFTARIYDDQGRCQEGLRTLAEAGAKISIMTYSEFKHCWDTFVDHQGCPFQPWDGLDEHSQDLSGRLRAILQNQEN
# Active calls of the source: *; ? = inconclusive; / = not tested or not shown.
SMILES,ALR H2O2 inh,Yeast superoxide,NRP1-CendR mod,APOBEC3A inh,PfM18AAP inh,A3G deaminase
Cc1ccc(NC(=O)c2cc(NC(=O)/C=C\C(=O)O)ccc2N2CCCCC2)cc1,99*,105,-15,/,7,/
Cc1ccc(CNC(=O)CSc2n[nH]c(N)n2)cc1,-3,92,24*,6,-2,2
COc1ccc(N2CCN(CC(O)COc3ccc(C)cc3C)CC2)cc1 (stereo not drawn),79*,97,5,-7,0,-7
CCN1C(=NCCc2ccccn2)N[C@@H](c2cccc(C(F)(F)F)c2)C(C(=O)OC)=C1C,-3,96,21*,32,/,7
COc1ccc(Nc2cccc(Cl)c2)c(C(=O)O)c1,98*,87,-11,3,2,0
Cc1cccc(NCC(=O)N/N=C\c2cccc(Oc3ccccc3)c2)c1,2,99,-2,-5,-1,-7
CS(=O)(=O)Oc1ccc(/C=C2\C(=N)N3N=C(CC(=O)N4CCOCC4)SC3=NC2=O)cc1Cl,82*,89,-7,2,6,1
COC1(OC)N=C(NC(=O)Nc2ccccc2)C2(C#N)C(c3ccccc3)C12C#N (stereo not drawn),99*,102,-4,-1,8,-2
CN(C)c1ccc(NC(=O)CN2CCN(CC(=O)Nc3ccc(F)cc3)CC2)cc1,99*,98,5,1,6,-4
Oc1cccc(/C=N/Nc2cccc3cccnc23)c1,/,/,0,-1,24,-3
CN=c1scc(-c2ccccc2F)n1/N=C/c1ccc(O)c(O)c1O,/,/,-7,/,31*,/
CN(C)CC(C)(C)CN=Cc1c(O)[nH]c2ccccc12,99*,96,9,6,4,0
CCOc1ccc2nc(NC(=O)CSc3ccc(Cl)cc3)sc2c1,-28,96,-14,2,-11,-3
COc1ccc(OC)c(Nc2c3c(nc4ccccc24)CCC3)c1,98*,92,5,-4,-9,-6
Cn1c(SCC(=O)CC(=O)Nc2ccccc2)nnc1-c1ccc(O)cc1,/,105,-8,-2,-1,-2
C[C@H](CO)N1C[C@H](C)[C@@H](CN(C)S(=O)(=O)c2cccc(F)c2)OCc2cn(nn2)CCCC1=O,/,/,2,/,/,/
COCCCNC(=O)CS(=O)Cc1nc(-c2ccccc2C)oc1C (stereo not drawn),99*,98,3,1,-1,6
CC(=O)Nc1cccc(NC(=O)CSc2nn3c(=O)c(C)nnc3s2)c1,98*,90,-1,-3,/,20
CCOC(=O)N1CCN(C(=O)CN(c2ccc(OCC)cc2)S(C)(=O)=O)CC1,-5,108,-3,1,1,-5
CCc1cc(C(=O)N/N=C/c2ccc(O)cc2O)c2ccccc2n1,83*,118,10,-1,22,-3
COc1cccc(NC(=O)CCCn2c(=O)[nH]c3ccccc3c2=O)c1,-1,89,0,4,9,2
N#Cc1c2n(c(=S)n(-c3ccccc3)c1=O)CCCCC2,-11,93,-4,-4,-1,-6
Cc1cc(=O)n2[nH]c(-c3ccccc3)cc2n1,-5,94,6,3,-2,-2
CC(=O)Nc1ccc(SCC(=O)c2cc(C)n(Cc3cccs3)c2C)cc1,-11,103,2,-2,22,0
CCCC(=O)N(CCN1CCOCC1)c1nc2cc(C)c(C)cc2s1,95*,97,9,-6,6,-6
SMILES,ALR H2O2 inh,Yeast superoxide,NRP1-CendR mod,APOBEC3A inh,PfM18AAP inh,A3G deaminase
Cc1cc(C)cc(NC(=S)NC(=O)Cc2ccccc2)c1,-4,86,7,0,/,-1
Cc1ccc(S(=O)(=O)N(CC(=O)N2CCOCC2)c2ccccc2F)cc1,/,84,10,-3,4,-12
COC(=O)c1[nH]nc2c1C(=O)N(Cc1ccccc1)C2=O,7,106,3,-1,12,-6
CC(=O)Nc1ccc(SC[C@H](c2ccccc2)N2CCN(CCc3ccccc3)CCC2=O)cc1,98*,107,/,2,/,2
C=CCOc1ccc(CNn2cn[nH]c2=S)cc1OC,-22,91,14,-3,14,15
COc1ccc(C(=O)N2N=C3CC(C)(C)OCC3C2c2ccccc2)cc1 (stereo not drawn),0,107,9,-3,1,-5
O=C(C1CCCCC1)N1CCN=C1SCc1cccc([N+](=O)[O-])c1,100*,103,-3,-16,19,-6
Brc1ccc(CN2CCN(c3ccccc3)CC2)o1,97*,78,7,-2,11,-1
C=CCN1CCc2c(cc(O)c(O)c2Br)[C@@H](c2ccccc2)C1,99*,104,9,-3,/,-5
O=C(O)c1cccc(NC(=S)NC(=O)c2cccc(OCc3ccccc3)c2)c1,98*,107,-7,-7,2,-8
COC(=O)CCCC1=CC2=C(c3ccccc3)C(=O)C(C)(OC(=O)C3CCCC3)C(=O)C2=CN1Cc1ccco1 (stereo not drawn),-10,105,30*,-1,/,-6
CCOC(=O)C1(CC2CCCCO2)CCN(Cc2ccccc2-c2ccco2)CC1 (stereo not drawn),/,90,-17,2,2,-6
Cc1cccc(C)c1NC(=O)CSc1nnc(C)c(=O)[nH]1,-5,109,-15,-3,6,-5
c1ccc2c(Nc3ccc(N4CCOCC4)cc3)nc(N3CCOCC3)nc2c1,92*,91,6,-11,-1,-6
Cc1ccc(N2CC(NS(=O)(=O)c3cccs3)CC2=O)cc1 (stereo not drawn),/,110,10,-3,/,-8
Cc1cc(SCC(=O)NC(=O)NCc2ccco2)nc2ccccc12,98*,97,-2,0,3,3
COC(=O)Cn1c(C(F)(F)F)nc2ccccc21,-2,97,-17,1,-8,-3
CN(C)S(=O)(=O)N1CCN(c2ccccc2Cl)CC1,-2,101,7,-1,-7,-3
O=CC(O)C1OC(=O)C(O)C1O (stereo not drawn),/,/,-5,/,/,/
Cc1oc2cc(O)ccc2c(=O)c1Oc1ccccc1Br,-5,98,-10,1,1,3
CSCCC(C(=O)N1C[C@]2(C)C[C@H]1CC(C)(C)C2)N1C(=O)c2ccccc2C1=O (stereo partly drawn),-7,90,-2,-5,-8,-7
Cc1ccc(CN2C(=O)CCC2C(=O)NC2CC2)cc1 (stereo not drawn),19,104,26*,1,-11,1
COc1ccc(NC(=O)CN2C(=O)NC3(CCCC3)C2=O)cc1,-2,97,-15,1,-3,-6
Cc1ccccc1C(=O)NC1CCN(C(=O)N(c2ccccc2)c2ccccc2)CC1,86*,96,-2,-2,-2,-6
CC1CCC(NC(=O)CNC(=O)c2cccs2)CC1 (stereo not drawn),-1,103,-14,4,-1,2

# High-throughput results: PubChem, several laboratories
